Screening data: PubChem, National Center for Advancing Translational Sciences (NCATS)
In the library only some 4.8% were active in any assay of this set; here they are far more common.
S2 tox: cell viability loss in ATXN counter-screen; S2 cells (HEK-293 line with an ATXN2-luciferase reporter) viability, CellTiter-Fluor protease fluorescence, 24 h; Potency, µM (top dose mostly 56.7 µM), hits mostly cytotoxic; 400,000 tested, 0.49% active; AID 651635; note: potency is the fitted concentration of half-maximal effect; nearly all actives have a fitted effect of over 40% in size
USP2a inh: inhibitors of human ubiquitin-specific protease USP2a | Potency, µM (series often up to 38.3 µM), without a hit: at the highest dose activity change, negative = inhibition, usual class: inhibitors | USP2 core, Ub-CHOP2 coupled fluorogenic reporter, 485/531 | O75604 | 330,000 tested, 0.01% active;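 note: potency is the fitted concentration of half-maximal effect; plate controls were DMSO wells for no effect and full inhibition by NEM control for full effect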
Target sequence (O75604 whole entry, looked up): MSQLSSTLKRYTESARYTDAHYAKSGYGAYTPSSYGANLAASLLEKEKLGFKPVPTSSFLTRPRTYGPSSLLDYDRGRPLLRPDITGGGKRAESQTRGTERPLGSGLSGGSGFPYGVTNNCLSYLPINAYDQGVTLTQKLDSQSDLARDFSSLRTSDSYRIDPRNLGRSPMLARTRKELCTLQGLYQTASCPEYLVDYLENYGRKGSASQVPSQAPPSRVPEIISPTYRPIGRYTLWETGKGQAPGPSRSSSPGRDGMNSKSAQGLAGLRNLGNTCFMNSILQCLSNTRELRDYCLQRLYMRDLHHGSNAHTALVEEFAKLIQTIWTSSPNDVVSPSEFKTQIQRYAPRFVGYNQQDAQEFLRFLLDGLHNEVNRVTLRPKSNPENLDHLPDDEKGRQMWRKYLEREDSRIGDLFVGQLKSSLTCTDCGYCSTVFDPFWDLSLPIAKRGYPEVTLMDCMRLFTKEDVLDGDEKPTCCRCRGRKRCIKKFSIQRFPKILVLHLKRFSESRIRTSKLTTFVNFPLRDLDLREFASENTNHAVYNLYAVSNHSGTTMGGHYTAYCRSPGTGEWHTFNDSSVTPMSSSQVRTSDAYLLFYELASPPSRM
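Cell-free coupled assay: 10nM USP2 core preincubated 30min RT with compound in Tris-HCl pH 8.0/CaCl2/CHAPS buffer, then 25nM Ub-CHOP2 and 25nM reporter substrate; fluorescence (Ex 485/Em 531) read after 60min RT, normalized to NEM inhibition, concentration-response curves fitted.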
ATXN2 expr inh: ATXN2 expression inhibition. HEK-293 ATXN2-luciferase reporter, luminescence, 24 h. 360,000 tested, 0.72% active. Potency, µM (top dose mostly 57 µM), inactives show top-dose activity change, negative = inhibition, hits mostly inhibitors; note: potency is the fitted concentration of half-maximal effect; % is set by controls: 0 for no effect and ±100 for the full control effect; nearly all actives have a fitted effect of over 55% in size
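ATXN2-luciferase reporter cells (luciferase flanked by upstream and downstream ATXN2 gene portions) were treated 24 h at 37 °C with compounds at up to 57 uM. SteadyGlo luminescence gave expression; GF-AFC fluorescence gave viability.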
USP1-UAF1 inh: USP1/UAF1 (human) deubiquitinase inhibition | recombinant USP1/UAF1, Ub-Rhodamine cleavage fluorescence | Potency, µM (series often up to 57.1 µM), without a hit: at the highest dose activity change, negative = inhibition, most hits filed as inhibitors | 390,000 tested, 0.23% active | AID 743255; note: potency is the fitted concentration of half-maximal effect; % is set by controls: 0 for no effect and ±100 for the full control effect; nearly all actives have a fitted effect of over 60% in size
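High-throughput fluorogenic screen: 1nM USP1/UAF1 complex, Ub-Rho substrate 150nM final, 50mM HEPES pH 7.8 with 0.5mM EDTA, 0.1 mg/ml BSA, 1mM TCEP and 0.01% Tween-20.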
IL-1B inflam inh: blocks inflammasome-driven IL-1 beta release | THP-1 LPS/ATP IL-1B secretion, AlphaLISA, 16 h; active compounds read low | activity change, % at 57.5 µM | 360,000 tested, 4.7% active | AID 743279; in the data active = activity change below about -50%; inconclusive = mostly about -30% to -49%; note: % is set by controls: 0 for no effect and ±100 for the full control effect
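Secreted IL-1B measured by AlphaLISA bead assay after 16 h compound exposure of THP-1 cells; compounds (final up to 57.5 uM) added 1 h before LPS (250 ng/mL) and ATP (1.25 mM) stimulation; lower signal means less secretion.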
* = called active by the depositor; i = inactive; ? = inconclusive; . = no result given; ! = a repeat was not active; [ ] = dose if it differs, or a comment. Unless noted, calls come from the whole dose curve; as a rule, active = well fitted curve in the direction sought with a large enough effect; inconclusive = small, poorly fitted or top-dose-only effect, or another doubt; inactive = no such curve, though single readings can be large; an effect the other way counts as inactive or inconclusive.

SMILES	S2 tox	USP2a inh	ATXN2 expr inh	USP1-UAF1 inh	IL-1B inflam inh
COC(=O)[C@@H]1CCCN1Cc1ccc2c(c1)CN(Cc1cccc(Cl)c1)CCO2	i	.	.	.	.
COCc1c(C(=O)N2CCCC(C)C2)cnn1-c1nccc(-c2cc(C)sc2C)n1 (stereo not given)	i	.	.	.	.
Cc1ccc(S(=O)(=O)CCSc2n[nH]c(=O)n2-c2ccccc2)cc1	?	0%	-28%	-10%	?
CCOC(=O)c1cc2c(ccn2C)n1CC(=O)N(Cc1ccccc1)c1ccccc1	?	-1%	-36%	-7%	-72*
Nc1c(C(=O)NCc2ccco2)c2nc3ccccc3nc2n1CCc1ccc(F)cc1	.	-7%	-34%	-9%	-116*
COCCNc1nc(NCc2cccs2)nc2ccsc12	i	.	-7%	.	-90*
CC(=O)Nc1ccc(NC(=O)c2ccc(-c3ccnn3C)c3ccoc23)cc1	i	.	-3%	.	-93*
O=C1C[C@@H]2c3c(cccc3CN1Cc1ccccc1Br)C[C@@H](O)[C@H]2O	i	.	-4%	-14%	-4
O=C(c1ccc(S(=O)(=O)N2CCCC2)cc1)N1CCCCC1	i	2%	-4%	-5%	-1
Cc1c(Cc2ccccc2)c(NCCN(C)C)n2c(nc3ccccc32)c1C#N	i	2%	-30%	-20%	-71*
CCOC(=O)c1c(CSC(=N)N)n(C)c2cc(Br)c(OC(C)=O)cc12	.	-2%	?	?	-102*
Cc1nc([N+](=O)[O-])c(Br)n1CC(=O)c1ccc(Cl)cc1	?	-6%	?	0%	-116*
CCC[n+]1c2ccccc2cc2ccccc21	i	5%	-2%	?	-99*
COC(=O)[C@@]1(Cc2ccc(OC)cc2)[C@H]2c3cc(C(=O)N4CCCC4)n(Cc4ccccc4)c3C[C@H]2CN1C(=O)c1ccccc1	?	.	0%	.	-66*
O=C(CSc1nnc(-c2c[nH]c3ccccc23)o1)N(Cc1ccccc1)c1ccc(F)cc1	?	-11%	?	?	-65*
CN(C(=O)c1ccc(NC(=O)Cc2ccc(NC(=O)C3CCN(C(=O)C4CCC4)CC3)cc2)cc1)C1CC1	i	0%	2%	-17%	?
CC1CN(C(=O)COC(=O)c2cnc(Cl)c(Cl)c2)CC(C)O1 (stereo not given)	i	1%	4%	-14%	-72*
Cc1cc(C)n(Cc2ccc(NC(=O)c3ccc(COc4ccccc4Br)cc3)cc2)n1	?	3%	?	-15%	-75*
CNC(=O)c1nnsc1S(=O)(=O)c1ccc(Cl)cc1	?	2%	?	-7%	-98*
Cc1cc(N2CCOCC2)nc2ccc(NC(=S)N3CCN(c4ccccc4)CC3)cc12	i	6%	-6%	?	-27
COc1ccc2c(c1)CCCN2C(N)=Nc1ccc(Cl)cc1	i	-11%	?	-17%	-63*
Cc1cc(N2CCN(C)CC2)nc2ccc(NC(=O)c3ccc4c(c3)OCO4)cc12	i	-2%	91%	-2%	-54*
Cc1ccc(-n2nc(C)c3c2C(Br)C(C)(C)CC3=O)nc1 (stereo not given)	i	.	-6%	-3%	0
CCn1cc(C(=O)N2CCCC(C(=O)c3cccc(C(F)(F)F)c3)C2)cn1 (stereo not given)	i	.	.	-21%	29
CCCSc1nsc(NC(=O)Nc2ccc(F)cc2F)n1	.	-2%	.	-24%	-28
SMILES	S2 tox	USP2a inh	ATXN2 expr inh	USP1-UAF1 inh	IL-1B inflam inh
CCn1c(SCc2ccc(C#N)cc2)nnc1-c1cccc(Cl)c1	i	1%	-18%	-19%	-73*
Cc1nc2cc(NC(=O)c3ccc(S(=O)(=O)N(C)c4ccccc4)cc3)ccc2o1	?	-2%	?	-21%	-56*
COc1cc(OC)c(C=CC(=O)c2ccccc2O)c(OC)c1	?	.	30%	?	-59*
CC12CCC(=O)C=C1CCC1C2C(O)CC2(C)C1CCC2(O)C(=O)COC(=O)COCC(=O)O (stereo not given)	i	.	7%	-29%	-50*
O=C(CSc1nc2c(sc3ccccc32)c(=O)n1CCCN1CCCC1)NCc1ccco1	?	7%	-4%	-22%	-70*
O=C1S/C(=C\c2ccc(N3CCOCC3)o2)C(=O)N1Cc1ccc(F)cc1	i	4%	-15%	5.6µM*	-9
C[C@]12c3[nH]c4ccccc4c3CCN1C(=O)C(CC(=O)NCC13CC4CC(CC(C4)C1)C3)C[C@@H]2C(=O)N1CCCCC1 (stereo not given in full)	?	-12%	?	-8%	-64*
CN1CCc2c(sc(NC(=O)c3ccc([N+](=O)[O-])o3)c2C(N)=O)C1	?	2%	?	-19%	-98*
O=C(Nc1ccccc1)Nc1cc(Cl)cc(Cl)c1	?	-7%	?	-25%	-82*
Cc1ccc(C)c(NC(=O)CSc2cn(CC(=O)N3CCCC3)c3ccccc23)c1	.	.	.	25%	.
C[C@@H](c1ncncc1F)C(O)(Cn1cncn1)c1ccc(F)cc1F (stereo not given in full)	i	.	14%	.	.
COc1ccc(C(=O)Oc2ccc(F)cc2C(=O)/C=C/c2ccc(OC)c(OC)c2)cc1	i	1%	-6%	-18%	-1
COc1cc(C)ccc1OCCSc1nc2ccc(NC(=O)c3ccc(F)cc3)cc2s1	i	.	7%	-13%	.
COc1ccc(CCNC(=O)c2c(C)oc3nc(C)nc(N4CCOCC4)c23)cc1OC	.	.	.	-23%	.
CC(=O)Nc1nc(C)c(-c2csc(Nc3ccccn3)n2)s1	?	-2%	17%	-21%	-79*!
OCCNCc1cc(Br)ccc1OCc1ccccc1Cl	i	2%	-27%	-18%	-59*
O=C(Nc1ccc(Cl)cc1)NC1CCCCC1Cc1ccco1 (stereo not given)	?	1%	?	-23%	-8
O=S(=O)(CCN1C=CC(C(F)(F)F)=NCC1)c1ccc(Cl)cc1Cl	.	-4%	-7%	2%	-68*
COc1ccc(-c2cnc(N)nc2-c2ccc(OC)cc2O)cc1	?	-2%	2%	-21%	-73*
O=C(CSc1ncccn1)NCC1Cc2cccc(-c3ncccn3)c2O1 (stereo not given)	i	.	.	.	.
O=C(CN1C(=O)NC2(CCCC2)C1=O)NCc1ccc(F)cc1	i	0%	1%	-7%	5
O=C(NCc1ccccc1)C(c1cc2ccccc2o1)n1c(=O)c(-c2cc3ccccc3[nH]2)nc2ccccc21 (stereo not given)	.	.	.	.	64
O=C1O[C@H]2[C@H](O)[C@@H]1OC(O)[C@H]2O (stereo not given in full)	i	.	.	.	.
COc1ccc(OCCN2CCC(C(=O)NC(c3ccc(Cl)cc3)c3cnccn3)CC2)cc1 (stereo not given)	i	.	-14%	.	-54*
CC(C)(C)c1nnc2sc(SCC(=O)c3ccccc3)nn2c1=O	i	1%	-27%	-22%	-13
